PubChem BioAssay (Tox21)
Inconclusive results are not listed. A call without a number means that no potency is given here. A structure can be active in one record and inactive in another. Activity calls are given as the source filed them. Unless noted, calls come from the whole dose curve; as a rule, active = well fitted curve in the direction sought with a large enough effect in the repeat runs; inconclusive = weak or mixed curves; inactive = no such curve, though single readings can be large; an effect the other way counts as inactive or inconclusive.

Experiments:
[1] = qHTS assay for small molecules that induce genotoxicity in human embryonic kidney cells expressing luciferase-tagged ATAD5 (AID 651632); note: nearly all actives have a fitted effect of over 15% in size
Method in brief: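 HEK293T cells carrying a luciferase reporter tagged to ATAD5 were exposed to compound or DMSO vehicle for 16 hr at 37C, 5% CO2. Amplite was added, and after 30 min at room temperature luciferase activity was read as a marker of ATAD5 induction.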

[2] = qHTS assay for small molecule agonists of the p53 signaling pathway - cell viability (AID 651633; calls by dose curve; note: nearly all actives have a fitted effect of over 30% in size; note: potency is the fitted concentration of half-maximal effect)
Method in brief: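 p53RE-bla cells, seeded at 4,000 per well and rested 5 h at 37 C/5% CO2, received compounds in DMSO for 16 h at 37 C. CellTiter-Glo was then added, and luminescence was read after 30 min at room temperature to gauge cytotoxicity.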

[3] = qHTS assay for small molecule disruptors of the mitochondrial membrane potential - cell viability (AID 720634; calls by dose curve;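 note: human HepG2 liver cancer cells; series mostly up to about 83 µM; nearly all actives have a fitted effect of over 20% in size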)
Method in brief: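 HepG2 cells seeded overnight at 37 C, then exposed to compound or DMSO for 1 hr at 37 C, 5% CO2. m-MPI dye added, then CellTiter-Glo for 30 min at room temperature; viability read as ATP luminescence.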

[4] = qHTS assay for small molecule disruptors of the mitochondrial membrane potential (AID 720635)
Method in brief: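 HepG2 cells (2,000/well) attached overnight at 37C, then took compound for 1 hr at 37C, 5% CO2. Mito-MPS dye was added for 30 min; fluorescence was read at 490/535 nm (monomers) and 540/590 nm (aggregates).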

[5] = qHTS assay to test for compound auto fluorescence at 590 nm (red) in HepG2 cells (AID 720674)
Method in brief: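 Rose Bengal sodium served as the red fluorophore standard. HepG2 monolayers (overnight attachment, MEM with 10% FBS) were exposed to test compounds for 1 hr at 37 C and read at Ex 540/Em 590 nm.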

[6] = qHTS assay to test for compound auto fluorescence at 535 nm (green) in HepG2 cells (AID 720675)
[7] = qHTS assay to test for compound auto fluorescence at 460 nm (blue) in HEK293 cells (AID 720678)
Method in brief: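 Blue read-out at excitation 405 nm and emission 460 nm follows overnight compound exposure of HEK293 cells at 37C in 5% CO2. Activity is given as auto fluorescence equivalency to triamterene.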

[8] = qHTS assay to test for compound auto fluorescence at 590 nm (red) in HEK293 cells (AID 720679)
Method in brief: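 Red channel, Ex/Em 540/590nm; signal expressed as equivalency to Rose Bengal sodium. HEK293, 2,000 cells/well, 10% dialyzed FBS; 23 nL compound pinned after 4-5 hr attachment; overnight 37C/5% CO2 before reading.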

[9] = qHTS assay to test for compound auto fluorescence at 460 nm (blue) in HEK293 cell free culture (AID 720681)
Method in brief: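 Test compounds were pinned into cell-free culture medium (DMEM with 10% FBS) and fluorescence was read directly at Ex/Em 405/460 nm. Signals were expressed as fluorescence equivalents of triamterene, with DMSO vehicle as control.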

[10] = qHTS assay to test for compound auto fluorescence at 535 nm (green) in HEK293 cell free culture (AID 720682)
Method in brief: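 Green-channel intensity (Ex/Em 485/535 nm) was recorded from compound-treated wells containing only DMEM with 10% FBS. Fluorescein provided the equivalency standard.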

[11] = qHTS assay to test for compound auto fluorescence at 590 nm (red) in HEK293 cell free culture (AID 720683)
Method in brief: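 Tox21 10K library compounds were pinned into cell-free DMEM with 10% FBS and fluorescence was read at excitation 540 nm. Activity is expressed as Rose Bengal sodium equivalency.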

[12] = qHTS assay to test for compound auto fluorescence at 590 nm (red) in HepG2 cell free culture (AID 720684)
Method in brief: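 Red fluorescence (540 nm excitation, 590 nm emission) was measured after compound transfer into cell-free MEM supplemented with 10% FBS. Values are equivalencies against Rose Bengal sodium.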

[13] = qHTS assay to test for compound auto fluorescence at 460 nm (blue) in HepG2 cell free culture (AID 720685)
Method in brief: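 Compound (23 nL) or DMSO pinned into cell-free MEM with 10% FBS; blue fluorescence read at 405/460 nm excitation/emission, expressed as auto-fluorescence equivalency to triamterene.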

[14] = qHTS assay to test for compound auto fluorescence at 535 nm (green) in HepG2 cell free culture (AID 720686)
[15] = target: Glucocorticoid receptor (Homo sapiens) (UniProt P04150); test: qHTS assay to identify small molecule agonists of the glucocorticoid receptor (GR) signaling pathway (AID 720691; active = well fitted activation curve with a large enough effect in the signal ratio in the repeat runs, not every such curve was filed as active; the % refers to the signal ratio)
Sequence of Glucocorticoid receptor (Homo sapiens) (P04150 whole entry, looked up): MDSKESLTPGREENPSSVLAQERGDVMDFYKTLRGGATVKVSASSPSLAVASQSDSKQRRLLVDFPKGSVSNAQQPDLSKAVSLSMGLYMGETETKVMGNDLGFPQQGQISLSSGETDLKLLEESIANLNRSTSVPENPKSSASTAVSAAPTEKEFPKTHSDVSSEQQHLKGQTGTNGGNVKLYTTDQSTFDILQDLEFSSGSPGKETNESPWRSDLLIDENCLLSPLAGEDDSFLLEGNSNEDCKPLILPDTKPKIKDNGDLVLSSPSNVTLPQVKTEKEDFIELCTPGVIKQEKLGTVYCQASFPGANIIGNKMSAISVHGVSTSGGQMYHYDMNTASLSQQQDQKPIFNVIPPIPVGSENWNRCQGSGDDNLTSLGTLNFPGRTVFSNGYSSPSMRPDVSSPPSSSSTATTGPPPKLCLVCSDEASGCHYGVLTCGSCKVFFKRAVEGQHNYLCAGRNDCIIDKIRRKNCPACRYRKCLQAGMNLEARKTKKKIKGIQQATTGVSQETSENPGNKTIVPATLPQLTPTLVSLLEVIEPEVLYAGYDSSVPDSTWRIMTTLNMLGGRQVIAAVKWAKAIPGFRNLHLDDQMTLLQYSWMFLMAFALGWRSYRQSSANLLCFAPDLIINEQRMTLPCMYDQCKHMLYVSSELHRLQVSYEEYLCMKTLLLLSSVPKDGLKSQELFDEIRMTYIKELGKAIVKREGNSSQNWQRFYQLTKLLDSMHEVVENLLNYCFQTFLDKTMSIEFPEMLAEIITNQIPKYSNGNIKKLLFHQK
Method in brief: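 GR-bla HeLa cells (beta-lactamase reporter under glucocorticoid response element) were plated 4 h at 37 C/5% CO2, given compounds in DMSO, and incubated 18 h at 37 C. LiveBLAzer B/G FRET substrate was added for 2 h at room temperature, then fluorescence intensity read.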

[16] = target: Glucocorticoid receptor (Homo sapiens) (UniProt P04150); test: qHTS assay to identify small molecule antagonists of the glucocorticoid receptor (GR) signaling pathway (AID 720692; active = well fitted inhibition curve with a large enough effect in the signal ratio in the repeat runs, not every such curve was filed as active; the % refers to the signal ratio)
Method in brief: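 GR-bla HeLa cells (beta-lactamase reporter under glucocorticoid response element) were pre-plated 4 h at 37 C, treated with compounds plus 5 nM dexamethasone (final) for 18 h, then read by LiveBLAzer B/G FRET fluorescence after 2 h.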

[17] = qHTS assay to test for compound auto fluorescence at 535 nm (green) in HEK293 cells (AID 720680)
[18] = qHTS assay to test for compound auto fluorescence at 460 nm (blue) in HepG2 cells (AID 720687)
Method in brief: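 Cells (2,000/well in MEM with 10% FBS) attached overnight at 37 C, then were exposed to compound or DMSO for 1 hr at 37 C, 5% CO2. Fluorescence read at Ex/Em 405/460 nm, expressed as triamterene-equivalent signal.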

[19] = qHTS assay for small molecules that induce genotoxicity in human embryonic kidney cells expressing luciferase-tagged ATAD5 - cell viability (AID 651634; calls by dose curve; note: nearly all actives have a fitted effect of over 25% in size)
Method in brief: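 HEK293T cells expressing luciferase-tagged ATAD5 were exposed to compound or DMSO for 15.5 hr at 37C, 5% CO2. Viability was then read as live-cell protease activity by CellTiter-Fluor fluorescence after 30 min at 37C.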

| SMILES | Potency [1] | Potency [2] | Potency [3] | Potency [4] | outcome [5] | outcome [6] | Potency [7] | outcome [8] | Potency [9] | outcome [10] | outcome [11] | outcome [12] | Potency [13] | outcome [14] | Potency [15] | Potency [16] | outcome [17] | Potency [18] | Potency [19] |
| --- | --- | --- | --- | --- | --- | --- | --- | --- | --- | --- | --- | --- | --- | --- | --- | --- | --- | --- | --- |
| CC(Cl)C(Cl)Cl (configuration not stated) | inactive | inactive | inactive | inactive | inactive | inactive | inactive | inactive | inactive | inactive | inactive | inactive | inactive | inactive | inactive | inactive |  |  |  |
| OCC1CC=CCC1 (configuration not stated) | inactive | inactive | inactive | inactive |  | inactive | inactive | inactive | inactive | inactive | inactive | inactive | inactive | inactive | inactive |  | inactive | inactive |  |
| Cc1ccc(/C=N/n2c(-c3ccccc3)csc2=S)cc1 | inactive | inactive |  |  | inactive | inactive | inactive | inactive | inactive | inactive | inactive | inactive | inactive | inactive | inactive |  | inactive | inactive | inactive |
| CC1=CC(O)CC(C)(C)C1 (configuration not stated) | inactive | inactive | inactive |  | inactive | inactive | inactive | inactive | inactive | inactive | inactive | inactive | inactive | inactive | inactive | inactive | inactive | inactive | inactive |
| OC/C(Br)=C(\Br)CO | inactive | inactive | inactive |  | inactive | inactive | inactive | inactive | inactive | inactive | inactive | inactive | inactive | inactive | inactive | inactive | inactive | inactive | inactive |
| CCc1nn(CCCN2CCN(c3cccc(Cl)c3)CC2)c(=O)n1CCOc1ccccc1 | inactive | 26.6 µM (active) and inactive | inactive |  | inactive | inactive | inactive | inactive | inactive | inactive | inactive | inactive | inactive | inactive |  |  | inactive | inactive |  |
| CCC1(C)CC(=O)NC1=O (configuration not stated) | inactive | inactive | inactive |  | inactive | inactive | inactive | inactive | inactive | inactive | inactive | inactive | inactive |  | inactive | inactive | inactive | inactive |  |
| C1COCO1 | inactive | inactive |  |  | inactive | inactive | inactive | inactive | inactive | inactive | inactive | inactive | inactive | inactive | inactive | inactive | inactive | inactive | inactive |
| CCNC(=O)N1CCN(CCCC(c2ccc(F)cc2)c2ccc(F)cc2)CC1 | inactive | inactive | inactive |  | inactive | inactive | inactive | inactive | inactive | inactive | inactive | inactive | inactive |  | inactive |  | inactive | inactive |  |
| CC1=C(C=O)C(C)(C)CCC1 | inactive | inactive | inactive |  |  | inactive | inactive | inactive | inactive | inactive | inactive | inactive | inactive |  | inactive | inactive |  | inactive | inactive |
| CCCOc1ccc(S(=O)(=O)N2CCN(CC)CC2)cc1-c1nc2c(CC)n(Cc3ccccn3)nc2c(=O)[nH]1 | inactive | inactive | inactive |  | inactive | inactive | inactive | inactive | inactive | inactive | inactive | inactive | inactive | inactive | inactive |  | inactive | inactive | inactive |
| CC(C)CCCCCOC(=O)CCCCC(=O)OCCCCCC(C)C | inactive | inactive | inactive |  | inactive | inactive | inactive | inactive | inactive | inactive | inactive | inactive | inactive | inactive | inactive | inactive | inactive | inactive | inactive |
| C[C@@H]1C[C@H]2[C@@H]3CCC4=CC(=O)C=C[C@]4(C)[C@@]3(F)[C@@H](O)C[C@]2(C)[C@@]1(O)C(=O)CO | inactive | inactive | inactive |  | inactive | inactive | inactive | inactive | inactive | inactive | inactive | inactive | inactive | inactive |  |  |  | inactive | inactive |
| CCCCCCCCCCOS(=O)(=O)O | inactive | inactive |  |  | inactive | inactive | inactive |  | inactive | inactive | inactive | inactive | inactive | inactive |  |  |  | inactive | inactive |
| ON(Cc1ccccc1)Cc1ccccc1 | inactive | inactive | inactive |  | inactive | inactive | inactive | inactive | inactive | inactive | inactive | inactive | inactive | inactive | inactive |  | inactive | inactive | inactive |
